# Among all 5,500 compounds or so, about 2,000 (36%) were called active. Roughly 18% stayed inconclusive and do not appear here. Some of the results follow. Unmarked numbers belong to inactive results. Rule as the data show it: active = normalized growth mostly below about 0.91 (no sharp cut-off); inconclusive = no clear call, values can overlap the other calls; inactive = mostly above about 0.92.
# Experiment: chemical genetic growth profiling, strain panel (AID 1159580);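 also: tested at 20 µM; growth read once vehicle control cultures reached saturation at 30 °C; 1 = growth at the plate median or of vehicle wells; lower values mean less growth of the strain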
# Conditions: growth OD
smiles,measurement,setting,value
Cc1cc(OC(=O)c2c(C)cc(OC(=O)c3c(C)cc(O)cc3O)cc2O)cc(O)c1C(=O)O,normalized growth,"S. cerevisiae deletion strains, locus YAL013W, strain DEP1, hits give low values",1.02
same,normalized growth,"S. cerevisiae deletion strains, locus YBR021W, strain FUR4, hits give low values",0.985
same,normalized growth,"S. cerevisiae deletion strains, locus YBR229C, strain ROT2, hits give low values",1.03
same,normalized growth,"S. cerevisiae deletion strains, locus YCL029C, strain bik1, hits give low values",0.973
same,normalized growth,"S. cerevisiae deletion strains, locus YDL035C, strain GPR1, hits give low values",0.997
same,normalized growth,"S. cerevisiae deletion strains, locus YDL074C, strain BRE1, hits give low values",1.01
same,normalized growth,"S. cerevisiae deletion strains, locus YDL101C, strain DUN1, hits give low values",1.02
same,normalized growth,"S. cerevisiae deletion strains, locus YDL134C, strain PPH21, hits give low values",1.03
same,normalized growth,"S. cerevisiae deletion strains, locus YDL185W, strain tfp1, hits give low values",0.99
same,normalized growth,"S. cerevisiae deletion strains, locus YDL192W, strain arf1, hits give low values",0.979
same,normalized growth,"S. cerevisiae deletion strains, locus YDR101C, strain arx1, hits give low values",0.971
same,normalized growth,"S. cerevisiae deletion strains, locus YDR150W, strain NUM1, hits give low values",1.03
same,normalized growth,"S. cerevisiae deletion strains, locus YDR162C, strain NBP2, hits give low values",0.998
same,normalized growth,"S. cerevisiae deletion strains, locus YDR318W, strain mcm21, hits give low values",0.967
same,normalized growth,"S. cerevisiae deletion strains, locus YDR388W, hits give low values",0.992
same,normalized growth,"S. cerevisiae deletion strains, locus YDR502C, strain sam2, hits give low values",0.991
same,normalized growth,"S. cerevisiae deletion strains, locus YER110C, hits give low values",0.986
same,normalized growth,"S. cerevisiae deletion strains, locus YER155C, strain BEM2, hits give low values",1.03
same,normalized growth,"S. cerevisiae deletion strains, locus YER167W, strain BCK2, hits give low values",1
same,normalized growth,"S. cerevisiae deletion strains, locus YGL078C, strain dbp3, hits give low values",1
same,normalized growth,"S. cerevisiae deletion strains, locus YGL086W, strain mad1, hits give low values",0.98
same,normalized growth,"S. cerevisiae deletion strains, locus YGL248W, strain PDE1, hits give low values",1.04
same,normalized growth,"S. cerevisiae deletion strains, locus YGR078C, strain PAC10, hits give low values",1
same,normalized growth,"S. cerevisiae deletion strains, locus YGR135W, strain pre9, hits give low values",0.999
same,normalized growth,"S. cerevisiae deletion strains, locus YGR229C, strain SMI1, hits give low values",0.953
same,normalized growth,"S. cerevisiae deletion strains, locus YGR252W, strain gcn5, hits give low values",0.872
same,normalized growth,"S. cerevisiae deletion strains, locus YHR030C, strain SLT2, hits give low values",1.02
same,normalized growth,"S. cerevisiae deletion strains, locus YHR079C, strain IRE1 (second series), hits give low values",0.971
same,normalized growth,"S. cerevisiae deletion strains, locus YHR094C, strain hxt1, hits give low values",1.01
same,normalized growth,"S. cerevisiae deletion strains, locus YHR129C, strain ARP1, hits give low values",1.02
same,normalized growth,"S. cerevisiae deletion strains, locus YHR200W, strain rpn10, hits give low values",0.994
same,normalized growth,"S. cerevisiae deletion strains, locus YIL066C, strain RNR3, hits give low values",1.01
same,normalized growth,"S. cerevisiae deletion strains, locus YIL073C, strain SPO22, hits give low values",0.956
same,normalized growth,"S. cerevisiae deletion strains, locus YIL125W, strain kgd1, hits give low values",1.02
same,normalized growth,"S. cerevisiae deletion strains, locus YIR030C, strain dcg1, hits give low values",0.998
same,normalized growth,"S. cerevisiae deletion strains, locus YJL095W, strain BCK1, hits give low values",0.986
same,normalized growth,"S. cerevisiae deletion strains, locus YJL134W, strain LCB3, hits give low values",1.02
same,normalized growth,"S. cerevisiae deletion strains, locus YJL168C, strain set2, hits give low values",0.999
same,normalized growth,"S. cerevisiae deletion strains, locus YJL187C, strain SWE1 (second series), hits give low values",1.01
same,normalized growth,"S. cerevisiae deletion strains, locus YJR043C, strain POL32, hits give low values",0.981
same,normalized growth,"S. cerevisiae deletion strains, locus YJR075W, strain HOC1, hits give low values",0.979
same,normalized growth,"S. cerevisiae deletion strains, locus YKL009W, strain mrt4, hits give low values",0.76 (active)
same,normalized growth,"S. cerevisiae deletion strains, locus YKL068W, hits give low values",1
same,normalized growth,"S. cerevisiae deletion strains, locus YKL085W, strain MDH1 (second series), hits give low values",0.975
same,normalized growth,"S. cerevisiae deletion strains, locus YKL085W, strain MDH1, hits give low values",0.975
same,normalized growth,"S. cerevisiae deletion strains, locus YKL190W, strain CNB1, hits give low values",1.02
same,normalized growth,"S. cerevisiae deletion strains, locus YKR001C, strain vps1, hits give low values",0.967
same,normalized growth,"S. cerevisiae deletion strains, locus YLR039C, strain RIC1, hits give low values",0.997
same,normalized growth,"S. cerevisiae deletion strains, locus YLR058C, strain SHM2, hits give low values",1.02
same,normalized growth,"S. cerevisiae deletion strains, locus YLR102C, strain apc9, hits give low values",1.01
same,normalized growth,"S. cerevisiae deletion strains, locus YLR262C, strain YPT6, hits give low values",1
same,normalized growth,"S. cerevisiae deletion strains, locus YLR268W, strain sec22, hits give low values",0.982
same,normalized growth,"S. cerevisiae deletion strains, locus YLR330W, strain CHS5, hits give low values",1.01
same,normalized growth,"S. cerevisiae deletion strains, locus YLR342W, strain FKS1 (second series), hits give low values",0.937
same,normalized growth,"S. cerevisiae deletion strains, locus YLR371W, strain rom2, hits give low values",0.999
same,normalized growth,"S. cerevisiae deletion strains, locus YLR418C, strain cdc73, hits give low values",0.959
same,normalized growth,"S. cerevisiae deletion strains, locus YML016C, strain PPZ1, hits give low values",1.03
same,normalized growth,"S. cerevisiae deletion strains, locus YML032C, strain rad52, hits give low values",0.965
same,normalized growth,"S. cerevisiae deletion strains, locus YML124C, strain tub3, hits give low values",1.01
same,normalized growth,"S. cerevisiae deletion strains, locus YMR078C, strain ctf18, hits give low values",1
same,normalized growth,"S. cerevisiae deletion strains, locus YMR223W, strain ubp8, hits give low values",0.967
same,normalized growth,"S. cerevisiae deletion strains, locus YMR263W, strain SAP30, hits give low values",1.02
same,normalized growth,"S. cerevisiae deletion strains, locus YMR307W, strain GAS1, hits give low values",0.862
same,normalized growth,"S. cerevisiae deletion strains, locus YNL067W, strain RPL9B, hits give low values",1.01
same,normalized growth,"S. cerevisiae deletion strains, locus YNL128W, strain TEP1, hits give low values",1.04
same,normalized growth,"S. cerevisiae deletion strains, locus YNL153C, strain GIM3, hits give low values",1.02
same,normalized growth,"S. cerevisiae deletion strains, locus YNL233W, strain BNI4, hits give low values",0.995
same,normalized growth,"S. cerevisiae deletion strains, locus YNL250W, strain rad50, hits give low values",0.997
same,normalized growth,"S. cerevisiae deletion strains, locus YNL271C, strain bni1, hits give low values",0.985
same,normalized growth,"S. cerevisiae deletion strains, locus YNL298W, strain CLA4, hits give low values",0.981
same,normalized growth,"S. cerevisiae deletion strains, locus YNL307C, strain MCK1, hits give low values",0.966
same,normalized growth,"S. cerevisiae deletion strains, locus YNL322C, strain KRE1, hits give low values",1.03
same,normalized growth,"S. cerevisiae deletion strains, locus YNR052C, strain pop2, hits give low values",0.972
same,normalized growth,"S. cerevisiae deletion strains, locus YOL006C, strain TOP1, hits give low values",0.993
same,normalized growth,"S. cerevisiae deletion strains, locus YOL012C, strain htz1",0.878
same,normalized growth,"S. cerevisiae deletion strains, locus YOL147C, strain pex11, hits give low values",0.999
same,normalized growth,"S. cerevisiae deletion strains, locus YOR061W, strain CKA2, hits give low values",1.02
same,normalized growth,"S. cerevisiae deletion strains, locus YOR069W, strain VPS5, hits give low values",1.01
same,normalized growth,"S. cerevisiae deletion strains, locus YOR136W, strain idh2, hits give low values",0.982
same,normalized growth,"S. cerevisiae deletion strains, locus YOR144C, strain elg1, hits give low values",1.01
same,normalized growth,"S. cerevisiae deletion strains, locus YOR184W, strain ser1, hits give low values",0.95
same,normalized growth,"S. cerevisiae deletion strains, locus YOR316C, strain cot1, hits give low values",0.996
same,normalized growth,"S. cerevisiae deletion strains, locus YPL055C, strain LGE1, hits give low values",1.03
same,normalized growth,"S. cerevisiae deletion strains, locus YPL241C, strain CIN2, hits give low values",1.02
same,normalized growth,"S. cerevisiae deletion strains, locus YPR119W, strain clb2, hits give low values",1
same,normalized growth,"S. cerevisiae deletion strains, locus YPR141C, strain kar3, hits give low values",1.01
same,normalized growth,"S. cerevisiae deletion strains, locus YPR163C, strain tif3, hits give low values",1
same,normalized growth,"S. cerevisiae deletion strains, locus YPR167C, strain met16, hits give low values",1.01
same,normalized growth,"S. cerevisiae deletion strains, strain wtn01, hits give low values",0.994
same,normalized growth,"S. cerevisiae strains, strain wild type, hits give low values",1
